Only a selection was taken, and hits are over-represented in it overall.
Algae TAG accum = inducers of TAG accumulation in Chlamydomonas, primary screen, qHTS, Chlamydomonas reinhardtii; calls only at 10 µM (by protocol); Nile Red fluorescence, 72 h; 44,000 tested, 0.84% active; call rule not given here;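 further: hits raise Nile Red signal meaning more stored TAG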
* marks the source's active call; other numbers are inactive results; i = inactive; + = active, no number.

SMILES	Algae TAG accum
Cc1cc(OCc2nc(-c3cccnc3)no2)cc(C)c1Br	i
COc1ccc(NC(=O)CN(c2ccc(C)cc2)S(=O)(=O)c2ccc(F)cc2)cc1OC	i
Cc1c(C(=O)Nc2ccccc2C(=O)NCc2ccccc2)cccc1[N+](=O)[O-]	+
O=C(O)CNCCC(=O)c1ccccc1	i
CC1(C)Oc2ccc(NC(=O)c3ccc(C(=O)c4ccccc4)cc3)cc2O1	+
O=C(COc1ccc(Cl)cc1)Nc1ccc(Br)cc1	i
CCN1CCN(C/C=C/c2ccccc2)CC1	i
C=CCN1C(=O)C(=O)c2cc(Br)ccc21	+
COc1ccc(CN2CCC(C(=O)N3CCN(c4cccc(C)c4C)CC3)CC2)cc1	i
CCN(CC)CC#CC(O)c1ccccc1 (configuration not stated)	i
COc1ccc(CNCc2ccc(C)cc2C)c(OC)c1	i
COc1cc([N+](=O)[O-])ccc1NC(=O)COc1cc(C)c(Cl)c(C)c1	i
CCCCOc1ccc(S(=O)(=O)NCCCn2ccnc2)cc1	i
Nc1ccccc1C(=O)NCCOc1ccccc1	i
CCN(CC)CCN(C)Cc1ccccc1OC	i
O=C(Nc1ccccc1O)c1ccc([N+](=O)[O-])cc1	i
COc1ccc(CCCC(=O)Nc2nccs2)c(C)c1	i
COc1ccc(CN2CCN(Cc3cccc([N+](=O)[O-])c3)CC2)cc1	i
COc1cccc(C(=O)Nc2ccc3oc(-c4ccc(F)cc4)nc3c2)c1	i
CCC(C)N1CCN(C(=O)C(c2ccccc2)c2ccccc2)CC1 (configuration not stated)	i
OC(COc1ccccc1)CSc1nc2ccccc2o1 (configuration not stated)	i
C/C(=C\c1ccccc1)CN1CCN(C)CC1	+
CCc1ccc(NC(=O)C(=O)NC2CCCC2)cc1	i
CC(C)c1ccccc1NC(=O)Cc1cccs1	i
Clc1ccc(OCCn2ccnc2)c(Br)c1	i
SMILES	Algae TAG accum
CCC(C)c1ccc(OCCN2CCCC2)cc1 (configuration not stated)	+
COc1ccc(-c2ncnn2-c2sc3c(c2C#N)CCCC3)cc1OC	i
Cc1ccc(OCCCC(=O)Nc2ccc([N+](=O)[O-])cc2)cc1	i
CN(C)c1ccnc(SCC(N)=O)c1C#N	i
Cc1cccc(C(C)C)c1NC(=O)C(C)(C)C	i
C1=CC2CC1CC2CN1CCN(Cc2ccccc2)CC1 (configuration not stated)	+
Cc1ccc(C(=O)N2CCC(C(=O)O)CC2)cc1	i
CCOc1ccc(C(=O)c2ccc(C)cc2)cc1	i
Cc1ccc(-c2csc(NC(=O)c3ccccc3F)n2)c(C)c1	i
COc1ccc(C(=O)NCCN2CCOCC2)cc1[N+](=O)[O-]	+
COc1ccc(NC2=C(N(C)C)C(=O)c3ccccc3C2=O)cc1	i
O=C(CCC1CCCCC1)NCc1ccc2c(c1)OCO2	i
COc1ccccc1N(CC(=O)Nc1ccccc1C(N)=O)S(=O)(=O)c1ccccc1	i
COc1ccc(N2CCN(Cc3ccsc3)CC2)cc1	+
COc1ccc(NC(=O)c2ccccc2Cl)cc1OC	i
CN1CCC(N(C)Cc2cc(F)ccc2F)CC1	i
N#Cc1c(-n2ncnc2-c2ccc(F)cc2)sc2c1CCCC2	i
O=C(Nc1ccc(Cl)cc1F)c1c(F)c(F)c(F)c(F)c1F	+
CCc1ccc(C2C(C#N)=C(N)Oc3c2c(=O)[nH]c2ccccc32)cc1 (configuration not stated)	i
CCC(=O)Nc1nc2c(s1)CCCC2	i
COc1ccc(CN2CCN(Cc3ccc(SC)cc3)CC2)c(OC)c1OC	i
CCC(=O)c1ccc(N2CCN(C(C)=O)CC2)c(F)c1	i
COc1ccc2nc(NC(N)=NS(C)(=O)=O)nc(C)c2c1	i
COc1ccc(NC(=O)COc2ccc([N+](=O)[O-])cc2)cc1	i
N#C/C(=C\c1ccc([N+](=O)[O-])cc1)c1nc(-c2ccc(F)cc2)cs1	i
SMILES	Algae TAG accum
CCc1ccc(CN2CCCC(CO)C2)cc1 (configuration not stated)	i
CCOc1ccccc1N1CCN(S(=O)(=O)c2cc(OC)c(Cl)cc2OC)CC1	i
Cc1ccc(CN2CCC(C(=O)N3CCN(c4ccccc4F)CC3)CC2)o1	+
c1ccc(CN2CCC(N3CCN(C4CC5CCC4C5)CC3)CC2)cc1 (configuration not stated)	+
COc1cc(C=O)cc(I)c1OCc1ccc(C)cc1	i
C=CCc1cc(C)ccc1OCCCCN1CCN(C)CC1	i
Cc1c(C(=O)Nc2ccccc2C(N)=O)cccc1[N+](=O)[O-]	i
COc1cc(C(=O)Nc2ccc(S(=O)(=O)N3CCCCC3C)cc2)cc(OC)c1OC (configuration not stated)	i
COc1ccc(CN(C)C2CCCCC2)cc1C	+
C/C=C(\C)CN1CCN(C)CC1	i
O=[N+]([O-])c1cccc(CNC2CCCCCC2)c1	+
Cc1cc(C)c(NC(=O)COc2ccccc2C)c(Cl)c1	i
